Reference: PubChem BioAssay
For part of these data: Measured potencies and affinities stand elsewhere. Activity calls are given as the source filed them.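 Rule for the calls, unless noted: active = earlier screen potentiator hit that boosts the TRPC4 ion channel at some dose, with a dose response; inactive = no potentiation, no dose response, or not a prior hit.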

Tests used:
[1] = tested on: TRPC4 beta (transient receptor potential cation channel C4), mouse; assay: activators of mouse TRPC4 channel, confirmation, cell-based, Fluo4 calcium, HEK293 TRPC4beta/mu-opioid, duplicates, 10 µM (AID 2426;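 active = fluorescence ratio normalized to control raised more than 50% in primary screen plus both repeat runs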;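 for activation: percent rise of integrated ratio over buffer wells lacking compound which define 0%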); conditions: Fluo4 calcium fluorescence, at 10 µM; stronger effect = higher value
[2] = tested on: transient receptor potential cation channel C4 beta (TRPC4), mouse; assay: activators of mouse TRPC4 channel, confirmation, cell-based, second round, Fluo4, HEK293 TRPC4beta/mu-opioid, 1 µM (AID 2461;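 active = primary screen active and over 50% activation in each of two duplicate runs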;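 for activation: 0% = wells without test compound as baseline of integrated fluorescence ratio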); conditions: Fluo4 calcium fluorescence, at 1 µM; stronger effect = higher value
[3] = tested on: TRPC4 (transient receptor potential cation channel C4 beta), mouse; assay: positive allosteric modulators of mouse TRPC4, confirmation, cell-based, second round, Fluo-4, HEK293 TRPC4beta/mu-opioid, 1 µM (AID 2554;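 active = primary screen hit whose fluorescence ratio, in both repeats, exceeds the weak agonist control mean by 3 SD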); conditions: DAMGO EC20, Fluo-4 calcium flux, at 1 µM; stronger effect = higher value
[4] = tested on: TRPC4 beta (transient receptor potential cation channel C4), mouse; assay: positive allosteric modulators of mouse TRPC4, confirmation, cell-based, Fluo-4, HEK293 TRPC4beta/mu-opioid (AID 2555;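 active = primary screen hit whose calcium fluorescence ratio, in both repeats, exceeds the weak agonist control mean by 3 SD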); conditions: DAMGO EC20, Fluo-4 calcium flux, at 10 µM; stronger effect = higher value
[5] = biological target: Short transient receptor potential channel 4 (Mus musculus) (UniProt Q9QUQ5); assay: inhibitors of mouse TRPC4 channel, confirmation, cell-based, Fluo4, HEK293 TRPC4beta/mu-opioid (AID 2636;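 active = calcium signal cut by more than 3 SD below the full-agonist control yet still positive, in both repeats and the earlier primary screen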); conditions: DAMGO, Fluo4 calcium flux, at 10 µM; stronger effect = higher value
Short transient receptor potential channel 4 (Mus musculus), sequence (Q9QUQ5 whole entry, looked up): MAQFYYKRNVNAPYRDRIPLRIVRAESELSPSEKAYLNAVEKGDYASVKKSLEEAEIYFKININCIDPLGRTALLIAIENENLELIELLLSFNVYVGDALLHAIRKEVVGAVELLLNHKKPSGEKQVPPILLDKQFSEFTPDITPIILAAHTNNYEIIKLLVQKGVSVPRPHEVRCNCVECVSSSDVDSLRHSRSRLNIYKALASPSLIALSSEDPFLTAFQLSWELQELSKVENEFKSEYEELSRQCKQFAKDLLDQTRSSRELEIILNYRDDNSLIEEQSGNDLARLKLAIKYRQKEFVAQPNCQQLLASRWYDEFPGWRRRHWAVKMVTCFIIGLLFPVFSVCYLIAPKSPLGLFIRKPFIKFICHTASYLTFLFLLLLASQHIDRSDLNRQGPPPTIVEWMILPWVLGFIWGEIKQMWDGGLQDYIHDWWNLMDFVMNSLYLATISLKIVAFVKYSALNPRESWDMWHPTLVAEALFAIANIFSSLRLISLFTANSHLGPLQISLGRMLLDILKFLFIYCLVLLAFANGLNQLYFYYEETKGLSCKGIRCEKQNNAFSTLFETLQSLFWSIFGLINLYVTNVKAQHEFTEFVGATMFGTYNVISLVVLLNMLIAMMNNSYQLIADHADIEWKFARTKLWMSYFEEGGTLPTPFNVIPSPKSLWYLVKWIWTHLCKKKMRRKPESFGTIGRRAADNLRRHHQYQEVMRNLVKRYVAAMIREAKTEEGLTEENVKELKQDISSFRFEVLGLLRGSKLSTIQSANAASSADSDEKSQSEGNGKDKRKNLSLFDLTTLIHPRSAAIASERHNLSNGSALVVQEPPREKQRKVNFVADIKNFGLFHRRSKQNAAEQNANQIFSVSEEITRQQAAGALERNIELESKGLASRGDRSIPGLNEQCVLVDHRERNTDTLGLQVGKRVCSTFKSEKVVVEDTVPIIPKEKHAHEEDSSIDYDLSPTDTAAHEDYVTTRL

[6] = biological target: Short transient receptor potential channel 4 (Mus musculus) (UniProt Q9QUQ5); assay: inhibitors of mouse TRPC4 channel, confirmation, cell-based, second round, Fluo4, HEK293 TRPC4beta/mu-opioid, 1 µM (AID 2637;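 active = calcium signal ratio cut to more than 3 SD under the fully stimulated control mean yet still positive, in both repeats and the primary screen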); conditions: Fluo4 calcium flux, DAMGO, at 1 µM; stronger effect = higher value
[7] = biological target: Short transient receptor potential channel 4 (Mus musculus) (UniProt Q9QUQ5); assay: TRPC4 positive allosteric modulators, dose response, cell-based, HEK293 TRPC4/mu-opioid, Fluo-4 calcium, EC20 DAMGO (AID 434941);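 note: calcium entry triggered by an EC20 dose of DAMGO at the co-expressed mu-opioid receptor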
[8] = biological target: Short transient receptor potential channel 4 (Mus musculus) (UniProt Q9QUQ5); assay: mouse TRPC4 channel inhibitors, dose response, cell-based, HEK293 TRPC4/mu-opioid, Fluo-4 calcium (AID 434942;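 active = primary screen inhibitor hit that blocks the TRPC4 channel at some tested dose, yielding a dose curve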)
[9] = biological target: Short transient receptor potential channel 6 (Mus musculus) (UniProt Q61143); assay: inhibition of mouse TRPC6 channel, confirmation, selectivity assay for TRPC4 inhibitor project, cell-based, HEK293, membrane potential dye, duplicate (AID 434948;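 active = active in primary screen and both duplicates, each dropping signal beyond three positive-control SD with fluorescence still positive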); conditions: HEK293 TRPC6, membrane potential dye fluorescence, at 10 µM, stimulated with maximal-effect acetylcholine; stronger effect = higher value
Short transient receptor potential channel 6 (Mus musculus), sequence (Q61143 whole entry, looked up): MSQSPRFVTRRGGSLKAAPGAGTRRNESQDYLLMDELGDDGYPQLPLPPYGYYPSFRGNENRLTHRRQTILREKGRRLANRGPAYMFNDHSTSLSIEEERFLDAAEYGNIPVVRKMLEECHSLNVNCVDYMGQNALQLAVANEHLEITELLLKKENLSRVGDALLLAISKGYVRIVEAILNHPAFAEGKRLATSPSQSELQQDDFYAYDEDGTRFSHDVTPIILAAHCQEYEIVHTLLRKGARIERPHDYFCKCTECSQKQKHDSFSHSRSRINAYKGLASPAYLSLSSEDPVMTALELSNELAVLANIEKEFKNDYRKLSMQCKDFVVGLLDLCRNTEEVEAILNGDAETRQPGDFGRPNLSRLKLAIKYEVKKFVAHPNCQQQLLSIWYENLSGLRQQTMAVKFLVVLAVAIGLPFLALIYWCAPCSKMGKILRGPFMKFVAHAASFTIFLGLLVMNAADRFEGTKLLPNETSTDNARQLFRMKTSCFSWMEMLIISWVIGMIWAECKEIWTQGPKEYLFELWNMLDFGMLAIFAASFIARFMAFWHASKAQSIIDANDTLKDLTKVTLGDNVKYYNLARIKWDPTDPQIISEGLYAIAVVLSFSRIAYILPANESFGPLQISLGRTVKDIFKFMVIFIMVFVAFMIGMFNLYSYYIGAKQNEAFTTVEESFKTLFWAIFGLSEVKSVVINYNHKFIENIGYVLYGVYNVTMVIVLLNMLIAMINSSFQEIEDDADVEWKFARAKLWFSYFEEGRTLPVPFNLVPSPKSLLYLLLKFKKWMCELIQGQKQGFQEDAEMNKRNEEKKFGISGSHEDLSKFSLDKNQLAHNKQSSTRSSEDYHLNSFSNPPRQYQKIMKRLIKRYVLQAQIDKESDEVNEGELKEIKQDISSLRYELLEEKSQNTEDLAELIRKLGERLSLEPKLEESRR

[10] = biological target: Short transient receptor potential channel 6 (Mus musculus) (UniProt Q61143); assay: activation of mouse TRPC6 channel, confirmation, selectivity assay for TRPC4 activator project, cell-based, HEK293, membrane potential dye, duplicate (AID 434950;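 active = membrane potential signal rise above negative control mean plus 3 SD in both duplicates, also active in the earlier TRPC4 screen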;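 for activation: 0% = buffer only wells and 100% = acetylcholine maximal-effect wells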); conditions: HEK293 TRPC6, membrane potential fluorescence, at 10 µM; stronger effect = higher value
[11] = biological target: Short transient receptor potential channel 6 (Mus musculus) (UniProt Q61143); assay: TRPC6 potentiation by TRPC4 potentiator hits, confirmation, selectivity assay for TRPC4 potentiator project, HEK293 cells, membrane potential dye, duplicate (AID 434952;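 active = compound raising the membrane signal above positive-control mean plus 3 SD in both repeats, and a primary screen hit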); conditions: HEK293 TRPC6, membrane potential dye fluorescence, at 10 µM, maximal acetylcholine added after compound; stronger effect = higher value
[12] = biological target: Short transient receptor potential channel 4 (Mus musculus) (UniProt Q9QUQ5); assay: calcium flux activators in TRPC4/5HT1a cells, counter-screen for TRPC4 activator project, cell-based, second counter screen, HEK293 TRPC4/5HT1a, Fluo-4 (AID 434977;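 active = calcium signal rise above buffer-control mean plus 5 SD in both duplicates, and also a hit in the primary screen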;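 for activation: plate controls were assay buffer for no effect and maximal serotonin response for full effect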); conditions: Fluo-4 calcium flux, at 10 µM; stronger effect = higher value
[13] = calcium flux inhibitors in TRPC4/5HT1a cells, confirmation, counter-screen for TRPC4 inhibitor project, cell-based, second counter screen, HEK293 TRPC4/5HT1a, Fluo-4 (AID 434978;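 active = primary screen active whose calcium signal fell more than 3 SD beyond the full-serotonin control mean in both duplicate plates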;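 note: serotonin given first at submaximal then at maximal dose after compound preincubation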); conditions: Fluo-4 calcium flux, at 10 µM, serotonin added to trigger calcium flux; stronger effect = higher value
[14] = tested on: TRPC4 (mouse), co-expressed with 5HT1a in HEK293; assay: calcium flux potentiators in TRPC4/5HT1a cells, confirmation, counter-screen for TRPC4 potentiator project, cell-based, second counter screen, HEK293 TRPC4/5HT1a, Fluo-4 (AID 434979;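 active = signal rise over 3 SD above mean of control wells given weak agonist, in both repeats and first screen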); conditions: Fluo-4 calcium flux, at 10 µM, serotonin added at its EC20 dose; stronger effect = higher value
[15] = calcium flux activation in mu-opioid HEK293 cells, confirmation, counter-screen for TRPC4 activator project, cell-based, HEK293 mu-opioid receptor line (AID 449723;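 active = hit in primary screen, with calcium signal over 5 SD above buffer well mean in both duplicates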;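 note: counter screen cells carry the mu-opioid receptor alone and lack TRPC4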); conditions: Fluo-4 calcium fluorescence, at 10 µM; stronger effect = higher value
[16] = calcium flux enhancement in mu-opioid HEK293 cells, confirmation, counter-screen for TRPC4 allosteric potentiator project, cell-based, HEK293 mu-opioid receptor line (AID 449724;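 active = calcium signal rise more than 3 SD above the low-dose agonist control mean, in both duplicate plates and the primary screen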;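 note: HEK293 cells carrying mu-opioid receptor only with no TRPC4 channel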); conditions: Fluo-4 calcium flux, at 10 µM, compound added before EC20 DAMGO stimulus; stronger effect = higher value

Structure (SMILES): COc1cc(C(=O)NC(=S)NNC(=O)[C@H]2C[C@@H]2c2ccccc2)cc(OC)c1OC
- activation [1]: 59% (active)
- outcome [2]: inactive
- outcome [3]: inactive
- outcome [4]: inactive
- outcome [5]: inactive
- outcome [6]: inactive
- outcome [7]: inactive
- outcome [8]: inactive
- outcome [9]: inactive
- activation [10]: 34% (active)
- outcome [11]: inactive
- activation [12]: 63.3% (active)
- outcome [13]: inactive
- outcome [14]: inactive
- activation [15]: 13.1% (active)
- outcome [16]: inactive

Structure (SMILES): Cc1ccn2cc(CCNC(=O)C3CC=CCC3C(=O)O)nc2c1 (stereo not given)
- activation [1]: 135% (active)
- outcome [2]: inactive
- outcome [3]: inactive
- outcome [4]: inactive
- outcome [5]: inactive
- outcome [6]: inactive
- outcome [7]: inactive
- outcome [8]: inactive
- outcome [9]: inactive
- outcome [10]: inactive
- outcome [11]: inactive
- activation [12]: 59.9% (active)
- outcome [13]: inactive
- outcome [14]: inactive
- outcome [15]: inactive
- outcome [16]: inactive

Structure (SMILES): CCOc1ccccc1CN1CCNC(=O)C1CC(=O)NCCc1ccccn1 (stereo not given)
- outcome [1]: inactive
- outcome [2]: inactive
- outcome [3]: inactive
- outcome [4]: inactive
- outcome [5]: inactive
- outcome [6]: inactive
- outcome [7]: inactive
- outcome [8]: inactive
- outcome [9]: inactive
- activation [10]: 23.5% (active)
- outcome [11]: inactive
- activation [12]: 17.3% (active)
- outcome [13]: inactive
- outcome [14]: inactive
- outcome [15]: inactive
- outcome [16]: inactive

Structure (SMILES): CCN1CCN(c2ccc(S(=O)(=O)N3CCCCC3)cc2NC(=O)C(C)Oc2ccc(F)cc2)CC1 (stereo not given)
- activation [1]: 185% (active)
- outcome [2]: inactive
- outcome [3]: inactive
- outcome [4]: inactive
- outcome [5]: inactive
- outcome [6]: inactive
- outcome [7]: inactive
- outcome [8]: inactive
- outcome [9]: inactive
- activation [10]: 32.5% (active)
- outcome [11]: inactive
- activation [12]: 9.95% (active)
- outcome [13]: inactive
- outcome [14]: inactive
- outcome [15]: inactive
- outcome [16]: inactive

Structure (SMILES): CCOC(=O)C1CCCN(C(c2ccccn2)c2c(C)[nH]c3ccccc23)C1 (stereo not given)
- activation [1]: 208% (active)
- outcome [2]: inactive
- outcome [3]: inactive
- outcome [4]: inactive
- outcome [5]: inactive
- outcome [6]: inactive
- outcome [7]: inactive
- outcome [8]: inactive
- outcome [9]: inactive
- activation [10]: 31% (active)
- outcome [11]: inactive
- activation [12]: 34% (active)
- outcome [13]: inactive
- outcome [14]: inactive
- outcome [15]: inactive
- outcome [16]: inactive

Structure (SMILES): COc1ccc(/C=C/CN2CCCC(C(=O)c3ccc(OC)c(F)c3)C2)cc1 (stereo not given)
- outcome [1]: inactive
- outcome [2]: inactive
- outcome [3]: inactive
- outcome [4]: inactive
- outcome [5]: inactive
- outcome [6]: inactive
- outcome [7]: inactive
- outcome [8]: inactive
- outcome [9]: inactive
- activation [10]: 33% (active)
- outcome [11]: inactive
- outcome [12]: inactive
- outcome [13]: inactive
- outcome [14]: inactive
- outcome [15]: inactive
- outcome [16]: inactive

Structure (SMILES): c1ccc(Nc2nc(Nc3ccccc3)nc(N3CCNCC3)n2)cc1
- activation [1]: 159% (active)
- outcome [2]: inactive
- outcome [3]: inactive
- outcome [4]: inactive
- outcome [5]: inactive
- outcome [6]: inactive
- outcome [7]: inactive
- outcome [8]: inactive
- outcome [9]: inactive
- activation [10]: 35.5% (active)
- outcome [11]: inactive
- activation [12]: 56.1% (active)
- outcome [13]: inactive
- outcome [14]: inactive
- outcome [15]: inactive
- outcome [16]: inactive

Structure (SMILES): COc1ccccc1C(=O)NNC(=S)NC(=O)c1cccs1
- activation [1]: 74% (active)
- outcome [2]: inactive
- outcome [3]: inactive
- outcome [4]: inactive
- outcome [5]: inactive
- outcome [6]: inactive
- outcome [7]: inactive
- outcome [8]: inactive
- outcome [9]: inactive
- outcome [10]: inactive
- outcome [11]: inactive
- activation [12]: 59.6% (active)
- outcome [13]: inactive
- outcome [14]: inactive
- activation [15]: 13.9% (active)
- outcome [16]: inactive

Structure (SMILES): O=C(NNC(=S)NC(=O)c1ccccc1Cl)c1cccc([N+](=O)[O-])c1
- activation [1]: 120% (active)
- outcome [2]: inactive
- outcome [3]: inactive
- outcome [4]: inactive
- outcome [5]: inactive
- outcome [6]: inactive
- outcome [7]: inactive
- outcome [8]: inactive
- outcome [9]: inactive
- activation [10]: 29% (active)
- outcome [11]: inactive
- activation [12]: 77.4% (active)
- outcome [13]: inactive
- outcome [14]: inactive
- activation [15]: 23% (active)
- outcome [16]: inactive

Structure (SMILES): CCCCN(CC)CCCNC(=O)Cn1nc(Cc2ccncc2)c2ccccc2c1=O
- activation [1]: 162% (active)
- activation [2]: 120% (active)
- outcome [3]: inactive
- outcome [4]: inactive
- outcome [5]: inactive
- outcome [6]: inactive
- outcome [7]: inactive
- outcome [8]: inactive
- outcome [9]: inactive
- activation [10]: 31.5% (active)
- outcome [11]: inactive
- activation [12]: 53.7% (active)
- outcome [13]: inactive
- outcome [14]: inactive
- outcome [15]: inactive
- outcome [16]: inactive

Structure (SMILES): CN(C)C(CNC(=O)Cc1cccc(C(F)(F)F)c1)c1ccco1 (stereo not given)
- activation [1]: 83% (active)
- outcome [2]: inactive
- outcome [3]: inactive
- outcome [4]: inactive
- outcome [5]: inactive
- outcome [6]: inactive
- outcome [7]: inactive
- outcome [8]: inactive
- outcome [9]: inactive
- activation [10]: 29% (active)
- outcome [11]: inactive
- outcome [12]: inactive
- outcome [13]: inactive
- outcome [14]: inactive
- outcome [15]: inactive
- outcome [16]: inactive

Structure (SMILES): Cc1onc(-c2c(F)cccc2Cl)c1C(=O)N1CCN(c2ncc(Br)cn2)CC1
- activation [1]: 109% (active)
- outcome [2]: inactive
- outcome [3]: inactive
- outcome [4]: inactive
- outcome [5]: inactive
- outcome [6]: inactive
- outcome [7]: inactive
- outcome [8]: inactive
- outcome [9]: inactive
- activation [10]: 42.5% (active)
- outcome [11]: inactive
- activation [12]: 37.9% (active)
- outcome [13]: inactive
- outcome [14]: inactive
- outcome [15]: inactive
- outcome [16]: inactive

Structure (SMILES): Cc1cc(-c2ccc(C)c(S(=O)(=O)NCCCN(Cc3ccccc3)C(C)C)c2)on1
- activation [1]: 161% (active)
- outcome [2]: inactive
- outcome [3]: inactive
- outcome [4]: inactive
- outcome [5]: inactive
- outcome [6]: inactive
- outcome [7]: inactive
- outcome [8]: inactive
- outcome [9]: inactive
- activation [10]: 44.5% (active)
- outcome [11]: inactive
- activation [12]: 56.3% (active)
- outcome [13]: inactive
- outcome [14]: inactive
- outcome [15]: inactive
- outcome [16]: inactive

Structure (SMILES): O=C(c1cccs1)N1CCN(c2ncc(Br)cn2)CC1
- activation [1]: 215% (active)
- activation [2]: 91% (active)
- outcome [3]: inactive
- outcome [4]: inactive
- outcome [5]: inactive
- outcome [6]: inactive
- outcome [7]: inactive
- outcome [8]: inactive
- outcome [9]: inactive
- activation [10]: 35.5% (active)
- outcome [11]: inactive
- activation [12]: 79.8% (active)
- outcome [13]: inactive
- outcome [14]: inactive
- outcome [15]: inactive
- outcome [16]: inactive

Structure (SMILES): Cc1cc(OCCCn2ccnc2)cc(C)c1Cl
- activation [1]: 67% (active)
- outcome [2]: inactive
- outcome [3]: inactive
- outcome [4]: inactive
- outcome [5]: inactive
- outcome [6]: inactive
- outcome [7]: inactive
- outcome [8]: inactive
- outcome [9]: inactive
- activation [10]: 47.5% (active)
- outcome [11]: inactive
- activation [12]: 15.8% (active)
- outcome [13]: inactive
- outcome [14]: inactive
- outcome [15]: inactive
- outcome [16]: inactive
